LASV entry inh = blocks Lassa virus binding to or entry into cells. Lassa virus pseudotype entry inhibition, cell reporter. Potency, µM (top dose mostly 37.9 µM), inactives show top-dose activity change, negative = inhibition, most hits filed as inhibitors. 1.2% of 300,000 active. AID 540256; calls by dose curve; tested in HEK293 cells; further: potency means the concentration at half of the fitted maximal effect; on the % scale 0 is the no-effect control and ±100 the full control effect; nearly all actives have a fitted effect of over 50% in size
Shiga toxin inh = inhibitors of Shiga toxin in Vero cells; 9.2% of 290,000 active; inhibition, % at 38.7 µM; AID 2315; Vero cells, Shiga toxin protein synthesis inhibition reporter; in the data active means inhibition mostly above about 28%, no sharp cut-off; inactive means mostly below about 43%; further: 0% is about no effect
MARV entry inh = blocks Marburg virus binding to or entry into cells. 1.8% of 300,000 active. Potency, µM (highest dose often 37.8 µM), for inactives: at the top dose activity change, negative = inhibition, most hits filed as inhibitors. Marburg virus pseudotyped entry inhibition, cell reporter. AID 540276; calls by dose curve; tested in HEK293 cells; further: potency means the concentration at half of the fitted maximal effect; on the % scale 0 is the no-effect control and ±100 the full control effect
Pf growth 48h = inhibits P. falciparum growth in the first generation, 48 h; 5.9% of 310,000 active; P. falciparum luciferase growth in erythrocytes, 48 h; Potency, µM (titrated, usually from 28.7 µM), inactives show at the top dose activity change, negative = inhibition, actives largely listed as inhibitors; further: potency means the concentration at half of the fitted maximal effect; on the % scale 0 is the no-effect control and ±100 the full control effect
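Cell-based growth assay: transgenic P. falciparum expressing firefly luciferase, cultured in red cells within RPMI 1640 containing 0.5% w/v Albumax, 24 mM bicarbonate and gentamycin. A drop in luciferase activity indicates inhibition.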
CHX counter = counter-screen for Shiga toxin inhibitors: cycloheximide protein synthesis inhibition. cell reporter, cycloheximide protein synthesis inhibition counterscreen. max response, %. 12% of 300,000 active; in the data active means max response mostly above about 13%, no sharp cut-off; inactive means mostly below about 14%; further: read at 38.3 µM for the half of the compounds with a filed dose; 0% is about no effect
Pf growth 96h = inhibits malaria parasite growth, 96 h; P. falciparum luciferase reporter growth, 96 h; Potency, µM (top dose mostly 28.7 µM), for the others: at the highest dose activity change, negative = inhibition, most hits filed as inhibitors; 6.9% of 320,000 active; AID 504834; further: potency means the concentration at half of the fitted maximal effect; on the % scale 0 is the no-effect control and ±100 the full control effect
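Compounds incubated with erythrocytes infected by luciferase-expressing P. falciparum (2% hematocrit, 0.05% parasitemia final) for 96 hours, 37 C in 5% CO2. Growth inhibition scored as decreased luciferase luminescence.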
* marks the source's active call; other numbers are inactive results; i = inactive; ? = inconclusive; / = no result shown; [ ] = dose if it differs, or a comment. Only some compounds are listed: those with a hit (about 19% of all), similar ones and a draw of the others. Unless noted, the call rests on the fitted dose curve; in most records, active means well fitted inhibition curve with a large enough effect; inconclusive means small, poorly fitted or top-dose-only effect, or another doubt; inactive means no such curve, though single readings can be large or run the other way.

SMILES	LASV entry inh	Shiga toxin inh	MARV entry inh	Pf growth 48h	CHX counter	Pf growth 96h
N/C(=N\c1nc2c(c(=O)[nH]1)CCC2)Nc1cccc(Cl)c1	-27%	33	6.3µM*	10%	-1	?
O=C(N/N=C/C1CC2CCC1C2)c1c[nH]c2ccccc12 (stereo unspecified)	1%	40	7%	19%	23*	-11%
COc1ccc(NC(=O)CC2C(=O)N(c3cccc(OC)c3)C(=O)N2CCC(C)C)cc1 (stereo unspecified)	-24%	-16	-15%	/	-1	12µM*
CCOc1ccc(OCc2cccc(C(=O)Nc3ccc(CN4CCCCC4)cc3)c2)cc1	?	87*	6.5µM*	?	122*	?
Cc1cc(N/C=C/C(=O)c2cccs2)ccc1F	/	97*	/	367%	29*	25%
N#C/C(=C\c1ccc(Cl)c([N+](=O)[O-])c1)c1ccccn1	/	-11	?	18%[5.75 µM]	12	41%[5.75 µM]
COc1cccc(CNc2ncnc3cc(OC)c(OC)cc23)c1	-12%	2	?	?	-2	?
COc1ccc(C2CC(=O)C(C=NCCCN3CCOCC3)=C(O)C2)cc1 (stereo unspecified)	0%	8	?	11%	0	3.3µM*
OCCC1CN(CC#Cc2ccccc2)CCN1Cc1ccccc1F (stereo unspecified)	?	4	-7%[46.1 µM]	-11%	-3	12µM*
CCCc1nnc(SCC(=O)Nc2nccs2)o1	?	-3	3%[46.1 µM]	9.3µM*	-2	8%
CCn1c(SCC(N)=O)nnc1C(C)C	-2%	-13	2%[46.1 µM]	13%	-2	8.3µM*
c1ccc(CCc2nc(-c3ccccn3)no2)cc1	-15%	125*	19%	97%	31*	/
CC(=O)Nc1ccc(-c2csc(NC(=O)CC(NC(C)=O)c3ccccc3)n2)cc1 (stereo unspecified)	9%	-2	-6%	?	-1	?
CCC(=O)Nc1ccc(C(=O)NNC(=O)C(c2ccccc2)c2ccccc2)cc1	-1%	-2	-8%	0%	-6	?
COc1cccc(CN2CCN(Cc3c(C)nn(C(C)C)c3C)CC2CCO)c1 (stereo unspecified)	/	-12	/	-1%	-3	10µM*
CCC(C)N(C(=O)c1csnn1)C(C(=O)NC1CCCC1)c1c(F)cccc1Cl (stereo unspecified)	21%[46.1 µM]	-5	-19%[46.1 µM]	1%	-3	30%
CC(C)(CNc1ccc(C(F)(F)F)cc1[N+](=O)[O-])N1CCOCC1	/	7	/	9.3µM*	-1	5.9µM*
O=C(c1cccc2ccccc12)N1CCN=C1SCc1ccc([N+](=O)[O-])cc1	4%	-19	20%	10%	0	9%
CC(=O)Nc1ccc(SCC(=O)c2c(N)n(Cc3ccccc3)c(=O)n(C)c2=O)cc1	-8%	-5	?	42%	-1	?
CCn1ncc(Br)c1C(=O)Nc1cccc(F)c1	-4%[46.1 µM]	16	2%[46.1 µM]	7%	13	-24%
c1ccc(C[n+]2c(-c3ccccc3)csc2Nc2ccccc2)cc1	8%	36	19%	?	15*	9.3µM*
C=CCn1c(C)csc1=Nc1ccc(C(=O)O)cc1	-8%[46.1 µM]	43	4%[46.1 µM]	2%	12	33%
CCOC(=O)Cc1cc(=O)n2[nH]c(-c3ccc(Cl)cc3)cc2n1	14%	11	13%	/	10	-3%
CN(CCO)C1=NS(=O)(=O)c2cc([N+](=O)[O-])ccc21	2%[46.1 µM]	-3	?	4.1µM*	12	-27%
O=C(/C=C/Nc1ccc(Nc2ccccc2)cc1)c1cccs1	?	103*	8%[46.1 µM]	237%	63*	-20%
SMILES	LASV entry inh	Shiga toxin inh	MARV entry inh	Pf growth 48h	CHX counter	Pf growth 96h
O=c1cc(CN2CCN(S(=O)(=O)c3ccccc3)CC2)nc2sc(-c3ccccc3Cl)nn12	27%[46.1 µM]	/	/	/	/	/
OC(CN1CCc2ccccc2C1)c1ccccc1 (stereo unspecified)	/	7	/	?	5	?
C/C(=N\NC(=O)C1CC1)c1ccc(NC(=O)c2ccc(Br)o2)cc1	/	55*	/	80%	24*	37%
COC(=O)c1ccc(-c2nc3cc(N)ccc3o2)cc1	?	38*	?	123%	18*	177%
CC(=O)c1ccc(N=c2scc(C)n2C(C)C)cc1	17%	57	0%[46.1 µM]	33%	40*	-6%
O=C(NCCCn1ccnc1)c1ccccc1Cl	22%	-6	?	-5%	-5	35%
